Compound activity (PubChem)
BAZ2B inh: BAZ2B (human) inhibition; Q9UIF8; AlphaScreen BAZ2B-H3K14Ac peptide displacement; Potency, µM (series often up to 114 µM), actives largely listed as inhibitors; 4.4% of 360,000 active; AID 504333; further: nearly all actives have a fitted effect of over 60% in size
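AlphaScreen displacement: compounds (up to 110uM) incubated 30 min at room temperature with a preformed 50 nM BAZ2B/50 nM biotinylated H3K14Ac peptide complex in PBS pH 7.4 with Tween-20. Donor and acceptor beads at 10 ug/mL final added, 20 min light-protected before reading.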
L3MBTL1 block: L3MBTL1 (human) inhibition. 0.66% of 230,000 active. AlphaScreen L3MBTL1–H3K9me1 peptide binding. Potency, µM (top dose mostly 57.1 µM), hits mostly inhibitors. AID 485360. Q9Y468; further: nearly all actives have a fitted effect of over 60% in size
Target sequence (Q9Y468 whole entry, looked up): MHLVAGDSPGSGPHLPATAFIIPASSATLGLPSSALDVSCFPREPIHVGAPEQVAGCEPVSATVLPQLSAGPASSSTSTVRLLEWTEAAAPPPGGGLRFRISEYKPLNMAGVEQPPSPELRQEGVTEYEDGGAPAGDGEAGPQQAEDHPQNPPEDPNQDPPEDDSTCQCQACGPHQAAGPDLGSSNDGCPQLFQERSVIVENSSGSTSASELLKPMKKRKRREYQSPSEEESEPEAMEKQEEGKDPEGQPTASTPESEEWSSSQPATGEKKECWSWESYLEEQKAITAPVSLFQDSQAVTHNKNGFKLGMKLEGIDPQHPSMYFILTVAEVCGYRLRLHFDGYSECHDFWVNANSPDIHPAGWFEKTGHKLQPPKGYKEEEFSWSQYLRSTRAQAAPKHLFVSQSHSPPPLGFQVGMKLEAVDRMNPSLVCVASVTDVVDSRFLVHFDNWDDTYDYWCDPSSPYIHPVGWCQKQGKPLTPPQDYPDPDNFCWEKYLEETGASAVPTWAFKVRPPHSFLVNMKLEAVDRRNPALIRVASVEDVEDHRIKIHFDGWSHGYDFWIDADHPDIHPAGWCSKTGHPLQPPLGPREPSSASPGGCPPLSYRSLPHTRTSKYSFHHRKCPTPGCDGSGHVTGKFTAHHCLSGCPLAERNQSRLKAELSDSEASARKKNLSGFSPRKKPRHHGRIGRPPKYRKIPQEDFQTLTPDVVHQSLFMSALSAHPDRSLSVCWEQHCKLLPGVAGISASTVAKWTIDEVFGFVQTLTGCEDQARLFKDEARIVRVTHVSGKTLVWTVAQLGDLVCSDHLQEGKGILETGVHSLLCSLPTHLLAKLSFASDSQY
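First, the protein-peptide complex forms for 30 min at room temperature (L3MBTL1 50 nM, biotinylated H3K9me1 peptide 75 nM). Next, compounds are pin-transferred and incubated 30 min. Finally, AlphaScreen beads are added and read after 30 min.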
JMJD2A Tudor: blocks the human JMJD2A Tudor domain; O75164; AlphaScreen JMJD2A-Tudor / H3K4me3 peptide binding; Potency, µM (series often up to 114 µM), most hits filed as inhibitors; 4.4% of 390,000 active; further: nearly all actives have a fitted effect of over 50% in size
Sfp PPTase inh: inhibitors of Bacillus subtilis Sfp phosphopantetheinyl transferase | AID 1490 | Q9F4F7 | Potency, µM, hits mostly inhibitors | Biochemical Sfp PPTase activity, qHTS | 3.5% of 310,000 active;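 further: the enzyme is Sfp with the accession as filed and its product quenches rhodamine fluorescence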
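Reaction rates are the 30-min fluorescence difference (ex 525, em 598 nm) in wells containing 15 nM Sfp, 5 uM rhodamine-CoA and 12.5 uM BHQ-2-YbbR at pH 7.6 with 10 mM MgCl2.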
G9a inh: G9a (human) methyltransferase inhibition; G9a H3K9 monomethylation, AlphaScreen, 2 h; Potency, µM (titrated, usually from 102 µM), most hits filed as inhibitors; 8.8% of 350,000 active; AID 504332; further: nearly all actives have a fitted effect of over 75% in size
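Step 1: enzyme (final 20 nM) with compound, 15 min RT. Step 2: substrate peptide 500 nM and SAM 20 uM, 2 h RT. Step 3: anti-H3K9me1 antibody and AlphaScreen beads, 10 min, then plate read.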
HP1b binding inh: blocks HP1-beta chromodomain binding to methylated histone tails | 0.56% of 390,000 active | Potency, µM (highest dose often 114 µM), hits mostly inhibitors | AlphaScreen HP1-beta / biotin-H3K9me3 peptide binding | P83916 | AID 540317; further: nearly all actives have a fitted effect of over 70% in size
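AlphaScreen: HP1-beta (50 nM) preformed 30 min with biotin-H3(1-18)K9me3 peptide (50 nM) in PBS pH 7.4, 0.01% Tween-20. Compound added for 30 min at RT, then streptavidin donor/nickel chelate acceptor beads (10 ug/mL) for 30 min.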
Numbers stand for hits; . = inactive; ? = inconclusive; / = no result shown; ! = not active in a repeat; [ ] = another dose, or the depositor's remark. This is a sample that favours compounds with a hit; in the whole collection about 12% have one here. The call rests on the fitted dose curve; in most records, active means well fitted curve in the direction sought with a large enough effect; inconclusive means small, poorly fitted or top-dose-only effect, or another doubt; inactive means no such curve, though single readings can be large; an effect the other way counts as inactive or inconclusive.

SMILES	BAZ2B inh	L3MBTL1 block	JMJD2A Tudor	Sfp PPTase inh	G9a inh	HP1b binding inh
COc1ccc(N2CCN(C(=O)c3ccc4nc(N5CCCCC5)sc4c3)CC2)cc1	40µM	.	.	.	8.9µM	.
CCN(c1ccccc1)S(=O)(=O)c1ccc(Oc2ccccc2C(C)=O)nc1	/	.	.	/	/	.
COc1ccc(-c2n[nH]c(=S)n2-c2ccccc2C)cc1	.	.	?	?	4.47µM	.
CN(C)c1ccc(N=C/C=C2\N(C)c3ccccc3C2(C)C)cc1	35µM	?	.[11.4 µM]	?	40µM	50µM
COCCSc1ccccc1C(=O)NCc1ccco1	.	.	.	18µM	?	.
CCCCN(CC(=O)NC1CCCC1)C(=O)C(=O)Nc1ccc2c(c1)OCCO2	.	/	79µM	.	.	.
COc1ccc(OCCCC(=O)Nc2nc(-c3ccccn3)cs2)cc1	50.1µM	?	.	39.8µM	?	.
CCOC(=O)N1CCc2c(sc(NCc3ccc(OC)c(OC)c3OC)c2C(=O)Nc2ccc(OC)cc2OC)C1	?	/	?	/	7.1µM	?
Cc1ccc(S(=O)(=O)Nc2cccc(C(=O)N3CCN(c4ccccc4O)CC3)c2)cc1F	.	.	.	/	50.1µM	.
COc1ccc(Nc2cc3n(c(=O)n2)CCc2cc(OC)c(OC)cc2-3)cc1	.	/	?	.	.[2.33 µM]	.
COc1ccc(NC(=S)NNC(=O)c2ccccc2OC(F)F)cc1	.	/	.	.	?	.
O=c1oc2ccccc2nc1/C=C(O)/C=C/c1ccc(F)cc1	50µM	?	?	79µM	45µM	.
COc1nccnc1NS(=O)(=O)c1ccc(NCc2ccccc2O)cc1	.	/	.	.	.	.
CCN(c1ccccc1)S(=O)(=O)c1ccc(C(=O)Nc2nnc(COC)o2)cc1	56µM	.	56µM	.	.	.
COc1ccc(N2CCN(CCNS(=O)(=O)c3cccc4nsnc34)CC2)cc1	.	.	.[11.4 µM]	.	?	.
CCC1CN(C(=O)NCc2ccc(C)cc2)c2cc(Cl)ccc2O1 (stereo unspecified)	.	/	.	.	.	.
CC1(C)CC(=O)C2=C(C1)OC(N)=C(C#N)C21CCN(Cc2ccccc2)CC1	.	.	.	.	28µM	.
COc1cc(C)c(CNc2cc(C)cc(C)c2)cc1C	?	/	89µM	.	?	.
Oc1ccc(/C=N/Nc2ccccc2)cc1	.	.	22µM	.	25µM	?
O=C1CCc2cc(S(=O)(=O)Nc3ccc4ccccc4c3)ccc2N1	/	/	.	/	/	/
CCN1CCc2c(sc(N)c2C#N)C1	.	.	.[11.4 µM]	.	.[12.7 µM]	.
COc1ccc([N+](=O)[O-])cc1NCc1ccccc1	.	.	.	.	.	.
O=C(COC(=O)c1ccc(OC(F)(F)F)cc1)Nc1ncccn1	/	.	56µM	/	/	.
CCS(=O)(=O)n1nc(-c2ccc(Cl)cc2)nc1SCc1ccccc1	.	.	40µM	.	7.1µM	.
Cc1noc(Cn2c(=O)c3ccccc3n(CC(=O)Nc3cccc(Cl)c3C)c2=O)n1	.	/	.	/	.	.
SMILES	BAZ2B inh	L3MBTL1 block	JMJD2A Tudor	Sfp PPTase inh	G9a inh	HP1b binding inh
c1ccc(Cn2nnc3c(Nc4ccc5c(c4)OCO5)nc(C4CC4)nc32)cc1	?	?	.	89.1µM	.	.
NC(=O)c1ccc(NC(=O)COC(=O)CCN2C(=O)c3ccccc3C2=O)cc1	/	.	.	/	/	.
CC1CCCCC1NC(=O)CCNS(=O)(=O)c1ccc(Cl)cc1 (stereo unspecified)	.	/	.	.	.	.
COc1ccc(C(=O)N2CCN(Cc3cn[nH]c3-c3ccc(OC)cc3F)CC2)cc1	.	.	.	.	.	.
CCC(Oc1ccccc1)C(=O)Nc1cc(-c2ccccc2F)nn1-c1ccccc1 (stereo unspecified)	.	/	.	/	.	.
COc1ccc(NC(=S)Nc2cccnc2)c(OC)c1	.	.	.	.	50µM	.
O=C(O)CCC1(CCC(=O)O)CCCC(CCC(=O)O)(CCC(=O)O)C1=O	/	/	.	/	/	.
O=S(=O)(Nc1ccc(O)c2ccccc12)c1ccc(F)cc1	/	/	50.1µM	/	/	?
CC1Sc2ccc(C(=O)Nc3ccc(S(=O)(=O)N(C)C)cc3)cc2NC1=O (stereo unspecified)	.	.	.	/	32µM	.
Cc1cc(Cl)ccc1NC(=S)N(CCCN1CCOCC1)Cc1cccs1	.	.	.	45µM	?	.
COc1ccc(-c2n[nH]c(=S)n2Cc2ccccc2)cc1	.	.	25µM	.	/	.
CC(/C=N/NC(=O)c1cc(-c2ccncc2)nc2ccccc12)=C\c1ccco1	.	.	?	22.4µM	?	?
COc1c(C)cc(Br)cc1C(=O)NC(=S)Nc1ccc(Cl)c(C(=O)O)c1	.	/	.	.	50µM	.
CCCCN(C)CC(O)Cn1cc(/C=C/C(=O)c2ccc(C)cc2)c2ccccc21 (stereo unspecified)	?	/	50.1µM	?	.	.
Cc1ccc2oc(C(=O)N(Cc3sccc3C)C3CCS(=O)(=O)C3)c(C)c2c1 (stereo unspecified)	.	/	.	/	.	.
Cc1c(C(=O)N(C)C)c2ccc(Cl)cc2n1O	.	.	.	.	3.2µM	.
CCCCNC(=S)NCc1ccc2[nH]c(C)cc2c1	?	.	?	.	?	.
O=C(Nc1nnc(S(=O)(=O)N2CCCC2)s1)c1ccccc1Cl	5µM!	.	?	.	?	.
C=CCN1c2ccccc2[C@]23C[C@@H](C(=O)OC)N(S(=O)(=O)CCCC)C2=NC(C(=O)OC)=C(C(=O)OC)[C@H]13	/	/	/	.	/	/
COc1ccccc1-n1cnc2cc(NCc3ccccc3O)ccc21	35µM	?	.[11.4 µM]	.	?	?
NC(=S)Nc1nc2ccccc2[nH]c1=O	?	/	/	?	7.9µM	/
CCCCC/C=C\C/C=C\C/C=C\C=C\C1CCCC(=O)O1 (stereo unspecified)	/	/	/	.	/	/
CNc1ncnc2c1ncn2[C@@H]1O[C@H](CO)[C@H](O)[C@H]1O	/	/	/	/	.[12.7 µM]	/
COc1ccc(CC(=O)OCC(=O)NCc2ccc3c(c2)OCO3)cc1OC	/	.	.	/	/	.
O=[N+]([O-])c1ccc(Cl)c(/C=N/n2c(-c3ccncc3)n[nH]c2=S)c1	.	/	3.2µM	56µM	4µM	.
Cc1cccc2nc(-c3cccnc3)c(Nc3ccc(C(C)C)cc3)n12	.	/	.	/	?	.
COc1ccc(/C=N/Nc2cc(C)nc3ccccc23)cc1	?	.	.	28µM	/	.
CC(C)(C)n1cnc2cc(NC(=O)c3ccccc3)ccc21	.	.	.	.	.	.
NC(=O)C(CC(=O)O)NC(=O)[C@@H]1CCOc2c(I)cc([N+](=O)[O-])cc2C(=O)N[C@@H](CO)C(=O)N[C@@H](Cc2ccc(O)cc2)C(=O)N1 (stereo partly specified)	?	?	50µM	?	22µM	.
COc1ccc2sc(N(CCCN(C)C)C(=O)c3ccc(C(=O)c4ccccc4)cc3)nc2c1	?	.	50µM	/	45µM	.
